# Experimental data as given in PubChem BioAssay (NCATS).
# Where “and” joins values, the source holds several entries; their conditions need not be identical. Equal values may be shown once. Results filed as inconclusive are left out. Values without a mark were called inactive. Calls of active or inactive are those of the source. The call rests on the fitted dose curve; in most records, active means well fitted curve in the direction sought with a large enough effect; inconclusive means small, poorly fitted or top-dose-only effect, or another doubt; inactive means no such curve, though single readings can be large; an effect the other way counts as inactive or inconclusive.
# Assay: Primary qHTS for inhibitors of nuclear receptor binding SET domain protein 2 (NSD2) in an isogenic RCH-ACV NSD2 p.E1099K mutant (9B) (AID 1645876)
# Settings: RCH-ACV NSD2 E1099K (9B) viability, CellTiter-Glo, 72 h; series mostly up to 44.9 µM; activity change, negative = viability loss: at the top concentration
# Further: nearly all actives have a fitted effect of over 70% in size.
# On the % scale 0 is the no-effect control and ±100 the full control effect; potency means the concentration at half of the fitted maximal effect.
Structure (SMILES),Potency,"activity change, negative = viability loss"
Oc1cccc(-c2c3nc(c(-c4cccc(O)c4)c4ccc([nH]4)c(-c4cccc(O)c4)c4nc(c(-c5cccc(O)c5)c5ccc2[nH]5)CC4)C=C3)c1,8.41 µM (active),
CCCCCCOC(=O)/N=C(\N)c1ccc(NCc2nc3cc(C(=O)N(CCC(=O)OCC)c4ccccn4)ccc3n2C)cc1,20.5 µM (active),
CCCCc1c(-c2ccc(OC)cc2)[nH]c2nccnc12,3.65 µM (active),
Cn1c(=O)c2c(ncn2Cc2ccc(C(C)(C)C)cc2)n(C)c1=O,6.49 µM (active),
Cc1nc(Nc2cnn(C3CCNCC3)c2)nc2c1N(C)C(=O)c1cc3ccccc3cc1N2C,5.15 µM (active),
CNS(=O)(=O)c1ccccc1Nc1nc(Nc2ccc(N3CCN(C)CC3)cc2OC)ncc1Br,0.649 µM (active),
COc1ccc(C2(CNC(=O)c3ccc(NC(=O)c4ccco4)cc3)CCOCC2)cc1,,-11%
OC(CC1c2ccccc2-c2cncn21)C1CCCCC1 (stereo unspecified),23 µM (active),
CC1(C(=O)Nc2ccc(F)nc2)CCCN1c1nc(Nc2cc(C3CC3)[nH]n2)c2cccn2n1 (stereo unspecified),1.29 µM (active),
COc1ccc(S(=O)(=O)Nc2cc(Cl)cc(Cl)c2OC)cc1N1CCNCC1,20.5 µM (active),
CCn1c(=O)c(-c2ccc(Cl)cc2Cl)cc2cnc(Nc3ccc(N4CCNCC4)c(F)c3)nc21,290 nM (active) and 662 nM (active),
CC(C)c1ccccc1OC(=O)NCCc1ccc2ccccc2c1,,-19.8%
CN(c1ccc(NC(=O)Nc2ccccc2)cc1)S(=O)(=O)c1cnn(-c2ccc(F)cc2)c1,20.5 µM (active),
Cc1cc(C(C)Nc2ccccc2C(=O)O)c2nc(N3CCOCC3)cc(=O)n2c1 (stereo unspecified),0.409 µM (active),
O=C(Nc1ccc(-n2nc(C(F)(F)F)cc2C(F)(F)F)cc1)c1ccncc1F,20.5 µM (active),
C=CC(=O)N1CCC[C@@H](n2nc(-c3cccc(C(=O)Nc4ccc(C(C)C)c(C)c4)c3)c3c(N)ncnc32)C1,8.17 µM (active),
CCNC(=O)Nc1ccc(-c2nc3c(c(N4CCOCC4C)n2)CCN(C2COC2)C3)cc1 (stereo unspecified),0.325 µM (active),

# Assay: Primary qHTS for inhibitors of nuclear receptor binding SET domain protein 2 (NSD2) in an RCH-ACV wild type WT cells (2C) (AID 1645877)
# Settings: RCH-ACV (leukaemia line) NSD2 WT (2C) viability, CellTiter-Glo, 72 h; series mostly up to 44.9 µM; activity change, negative = cell killing: at the top concentration
Structure (SMILES),Potency,"activity change, negative = cell killing"
Oc1cccc(-c2c3nc(c(-c4cccc(O)c4)c4ccc([nH]4)c(-c4cccc(O)c4)c4nc(c(-c5cccc(O)c5)c5ccc2[nH]5)CC4)C=C3)c1,8.41 µM (active),
CCCCCCOC(=O)/N=C(\N)c1ccc(NCc2nc3cc(C(=O)N(CCC(=O)OCC)c4ccccn4)ccc3n2C)cc1,16.3 µM (active),
Cn1c(=O)c2c(ncn2Cc2ccc(C(C)(C)C)cc2)n(C)c1=O,7.28 µM (active),
Cc1nc(Nc2cnn(C3CCNCC3)c2)nc2c1N(C)C(=O)c1cc3ccccc3cc1N2C,2.05 µM (active),
CNS(=O)(=O)c1ccccc1Nc1nc(Nc2ccc(N3CCN(C)CC3)cc2OC)ncc1Br,0.728 µM (active),
COc1ccc(C2(CNC(=O)c3ccc(NC(=O)c4ccco4)cc3)CCOCC2)cc1,,-16.2%
CCn1c(=O)c(-c2ccc(Cl)cc2Cl)cc2cnc(Nc3ccc(N4CCNCC4)c(F)c3)nc21,728 nM (active) and 742 nM (active),
CC(C)c1ccccc1OC(=O)NCCc1ccc2ccccc2c1,,-15.3%
C=CC(=O)N1CCC[C@@H](n2nc(-c3cccc(C(=O)Nc4ccc(C(C)C)c(C)c4)c3)c3c(N)ncnc32)C1,9.16 µM (active),
